Measurements as given in PubChem BioAssay AID597 (National Center for Advancing Translational Sciences (NCATS), 2007).
The whole screen tested about 68,000 compounds, of which about 60 (0.09%) were called active. The call rests on the fitted dose curve; in most records, active means well fitted curve in the direction sought with a large enough effect; inconclusive means small, poorly fitted or top-dose-only effect; inactive means flat fitted curve, though single readings scatter. These entries were drawn from the full list.

Test: qHTS Assay for Epigenetic Modulators; further: % of control where 0% means no effect
Conditions: mouse C127i GFP locus derepression, cytometry, 30 h; series mostly up to 46.1 µM; GFP derepression (activation): at the top concentration
Excerpt: NIH Molecular Libraries Screening Centers Network [MLSCN] NIH Chemical Genomics Center [NCGC] MLSCN Grant: 1 X01 MH079860-01 Assay Provider: Elisabeth D. Martinez, University of Texas SW Medical Center NCGC Assay Overview: The Locus Derepression assay detects the derepression of a GFP reporter that is stably integrated in a region of the genome of murine c127i mammary cells that is presumably silenced. GFP transcription in this construct is controlled by a CMV promoter, which normally is strong and constitutively active. However, this line was selected for lack of constitutive expression of the GFP protein. GFP production can be induced by incubating the cells with histone deacetylase or DNA methyltransferase inhibitors. Compounds that cause derepression of the locus to express GFP are identified by enumerating GFP positive cells using a laser-scanning microplate cytometer. For further details of this screen and follow-up characterization, see R.L. Johnson, W. Huang, A. Jadhav, C.P. Austin, J. Inglese, E.D. Martinez, A Quantitative High-Throughput Screen Identifies Potential Epigenetic Modulators of Gene Expression, Analytical Biochemistry (2008) 375(2):237-48.
NCGC Assay Protocol Summary: Two hundred and fifty cells in 5 uL per well were dispensed into black, clear-bottom 1536-well plates. Twenty-three nL compound was transferred to the assay plate and cells were incubated 30 hours at 37 C. Medium was removed, cells were washed two times with PBS, and GFP-positive cells were enumerated as fluorescent objects between the sizes of 20 to 120 um width and depth using an Acumen Explorer. Keywords: NIH Roadmap, MLSCN, MLI, MLSMR, qHTS, NCGC, qHTS, HDAC, DNMT, HAT, DNA methyltransferases, histone acetyl transferases, histone deacetylases

SMILES | GFP derepression (activation)
Cn1c(=O)c2cn(-c3cccc4ccccc34)cc2n(C)c1=O | 2.6% (inactive)
CC(C)NC(=O)N1CC[C@@]2(CCCN(C(=O)c3cccc(F)c3)C2)C1 | -0.9% [at 9.22 µM] (inactive)
CC(=O)c1ccc(Oc2cc(C)nc(-n3nc(C)cc3C)n2)cc1 | 4.2% (inactive)
Cc1ccc(-c2nn(-c3ccccc3)cc2CN(Cc2ccccc2)C(=O)CCC(=O)O)o1 | 2.2% (inactive)
COc1ccc(N2CCN(Cc3cc(=O)oc4ccc5ccccc5c34)CC2)cc1 | 0% (inactive)
O=C(NCCCNC(=O)NC1CCCCC1)NC1CCCCC1 | 0.2% (inactive)
FC(F)(F)c1cccc(Nc2ncnc3ccccc23)c1 | 1.2% (inactive)
O=C1C2(c3ccccc3)CN(CCCO)CC1(c1ccccc1)CN(CCCO)C2 | 2.1% (inactive)
COC(=O)c1sc(=S)n(-c2ccccc2)c1N | 1.6% (inactive)
CCCN1C(=O)C(NC(C)=O)c2cc(OC)ccc21 (stereo not drawn) | -0.4% (inactive)
O=C(NCCc1ccco1)c1nn(Cc2ccccc2)c(=O)c2ccccc12 | -1.2% (inactive)
CC(C)(C)C(=O)CCN1C(=O)C2(OCCO2)c2ccccc21 | -1.2% (inactive)
CCC(C(=O)OCCN(CC)CC)c1ccccc1 (stereo not drawn) | 6.1% [at 20.6 µM] (inactive)
Cc1cc(C)c2nc3c(c([C@H](O)[C@@H]4CCCCN4)c2c1)CC/C3=C/c1ccc(Cl)cc1 | 0% [at 9.22 µM] (inactive)
CC1=CC(C)(C)N(C(=O)CSc2nnc(-c3ccccc3)o2)c2ccc(C)cc21 | 0% (inactive)
O=C(O)c1ccc(NS(=O)(=O)c2cccc3nsnc23)cc1 | -2.6% (inactive)
COc1ccccc1C(=O)NCCn1cc(SCC(=O)NCc2ccco2)c2ccccc21 | 1.4% (inactive)
O=C(Cn1[nH]c(=O)c2ccccc2c1=O)Nc1cccc(-c2nnc3n2CCCCC3)c1 | 1.3% (inactive)
COc1ccc(NC(=O)c2c(C)oc3c2CCCC3)cc1 | 3.4% (inactive)
CS(=O)(=O)N1CCC[C@@]2(CCN(c3ccncc3)C2)C1 | 0% [at 9.22 µM] (inactive)
O=C(O)c1ccc(NC(=O)c2cccs2)cc1 | 3.2% (inactive)
O=C(Nc1ccc(Cl)cc1)c1ccsn1 | 2.2% (inactive)
COc1ccc(C2C3=C(CC(C)(C)CC3=O)Oc3ncn4nc(-c5cccnc5)nc4c32)cc1OC (stereo not drawn) | 2.6% (inactive)
CN1CCN2c3ccccc3Cc3ccccc3[C@@H]2C1 | inactive

SMILES | GFP derepression (activation)
O=C(CCCn1c(SCC(=O)c2ccc(F)cc2)nc2ccccc2c1=O)NCc1ccco1 | -1% (inactive)
COC(=O)[C@H](C)NC(=O)Nc1ccc(OC(F)(F)F)cc1 | -0.4% (inactive)
COC(=O)c1cnn2c(C(F)(F)F)cc(-c3ccco3)nc12 | 0% (inactive)
COc1ccc(-c2nnc(SC(=O)N3c4ccccc4Sc4ccccc43)o2)cc1 | 1.5% (inactive)
COc1ccccc1-c1nc(NCc2cccs2)c2ccccc2n1 | 0% [at 9.22 µM] (inactive)
O=c1oc2c(CN3CCCCC3)c(O)ccc2c2c1CCCCC2 | 0% [at 20.6 µM] (inactive)
COc1ccc(C2N=C(N)N=C(N)N2c2ccccc2)cc1OC (stereo not drawn) | 0% (inactive)
O=C(O)COc1c(Cl)cc(Cl)c2cccnc12 | 5.8% [at 9.22 µM] (inactive)
CCn1c(SCC(=O)Nc2ccc3c(c2)OCCO3)nc2c(c1=O)SC(C)C2 (stereo not drawn) | 2.9% (inactive)
Cn1c(=S)c2[nH]c(SCCCc3ccccc3)nc2n(C)c1=O | -3.4% [at 9.22 µM] (inactive)
COc1cccc(Cn2c(=O)c(-c3ccccc3)nc3cnc(OC)nc32)c1 | 10.8% [at 9.22 µM] (inactive)
CCCC(C(=O)OCCN(CC)CC)(c1ccccc1)c1ccccc1 | inactive
O=C(OCCN1CCOCC1)C1(c2ccccc2)CCCCC1 | inactive
O=C(c1cc(C(F)(F)F)cc(C(F)(F)F)c1)N1CCC2(CCCN(Cc3ccncc3)C2)CC1 | 2.2% [at 9.22 µM] (inactive)
O=C(O)CCC(=O)Nc1ccc(N2CCOCC2)cc1 | -1.2% (inactive)
COCCn1c(=O)c(-c2cc(F)cc(F)c2)nc2cnc(N3CCNCC3)nc21 | -0.5% [at 9.22 µM] (inactive)
CN(C)C(=O)c1ccc(-c2cncnc2Nc2ccccc2)cc1 | 5.7% [at 9.22 µM] (inactive)
COc1ccc(NC(=O)CSc2nnc(-c3cccs3)n2Cc2ccco2)cc1OC | -2.1% (inactive)
CCOC(=O)N1CCN(C(=O)c2n[nH]c(=O)c3ccccc23)CC1 | 0% (inactive)
CC(=O)Nc1ccc(S(=O)(=O)N2CCSCC2)cc1 | 0% (inactive)
CCOc1ccc(NS(=O)(=O)c2ccc(OCC(=O)NCCCOC)cc2)cc1 | -5.3% (inactive)
COc1ccc(C(=O)N/N=C2/C(=O)c3c(C)cc(C)cc3CC2(C)C)cc1 | 3.4% [at 9.22 µM] (inactive)
N#Cc1cc2[nH]c(=O)c(=O)[nH]c2cc1[N+](=O)[O-] | 1% (inactive)
N/C(=N\c1nc2ccccc2o1)NC(=O)C(Cc1ccccc1)N1C(=O)c2ccccc2C1=O (stereo not drawn) | -2.2% (inactive)
